Reference: PubChem BioAssay (NCI)
The panel holds about 83,000 compounds, 20% with a hit somewhere; the sample as a whole holds those more often.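 Treatment: one concentration, 48 hours, 96-well format. Scoring: percent growth, with anything below 10 considered active.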 Values without a mark were called inactive. Activity calls are given as the source filed them.

Assays:
Assay in all cases: NCI-60 one-dose screen, 48 h (100 = growth as untreated, 0 = no growth, -100 = all killed)
Details in all cases: 10 µM unless noted
[1] = system: DU-145 prostate
[2] = system: K-562 leukemia
[3] = system: MALME-3M melanoma
[4] = system: MDA-MB-231 breast
[5] = system: RXF 393 renal
[6] = system: SF-268 CNS
[7] = system: SF-295 CNS
[8] = system: SF-539 CNS
[9] = system: UACC-257 melanoma
[10] = system: M14 melanoma

Compound	growth [1]	growth [2]	growth [3]	growth [4]	growth [5]	growth [6]	growth [7]	growth [8]	growth [9]	growth [10]
N#Cc1c2c(c(N)[nH]c1=O)C(=O)NC2(O)c1ccccc1 (stereo not given)	105%	98.7%	87.1%	112%	103%	105%	100%	104%	96.7%	100%
c1cncc(-c2nc3ccccc3[nH]2)c1	112%	102%	109%	83.4%	94.6%	105%	118%	97.8%	27.7%	99.7%
Cc1ccc(N(CC2=NCCN2)c2cccc(O)c2)cc1	112%	86.3%	90.4%	113%	98.5%	107%	83.3%	106%	103%	103%
O=C(O)c1ccc(-n2cc(/C=N/Nc3ccc(Cl)cc3)c(-c3ccc(F)c(F)c3)n2)cc1	85.4%	7.69% (active)	36%	93%	108%	71.1%	66.6%	88.2%	99.4%	57.5%
C#C[C@@]1(O)[C@@H](CO)O[C@@H](n2cc(Br)c3c(Cl)ccnc32)[C@@H]1O	-41.3% (active)	14.3%	62.1%	-26.6% (active)	-15.9% (active)	61.7%	26.6%	17.8%	91.3%	62.4%
CCN(CC)CCNCC(O)Cc1ccc(OC)cc1 (stereo not given)	110%	105%	113%	105%	103%	107%	104%	106%	86.1%	104%
CCNc1cc(S(=O)(=O)O)ccc1C	108%	102%	106%	102%	110%	113%	101%	102%	83.2%	106%
O=C(Nc1cccc([N+](=O)[O-])c1)c1ccc2ccccc2c1O	79.3%	45.6%	20.5%	82.2%	37.5%	71.7%	57.1%	55.2%	14.5%	49.8%
O=C(COc1ccc(Cl)cc1)N1CCN(Cc2ccc3c(c2)OCO3)CC1	113%	84.8%	98.4%	87.2%	109%	95.9%	95.4%	104%	103%	111%
COc1ccc2c(c1)OC(N(C(C)=O)C(C)=O)=C(C#N)C2c1ccc(F)cc1 (stereo not given)	37.9%	10.2%	62.5%	53.1%	-2.33% (active)	54.1%	18.3%	13.9%	63%	20.5%
C=CCOc1ccc(/C(Cl)=N/N=C(\Cl)c2cc(OC)c(OC)c(OC)c2)cc1	70%	69.4%	90.9%	82.4%	58.7%	85.5%	87.9%	88.8%	53.3%	73.4%
Nc1ncc(-c2ccc3ncnc(Nc4ccc(F)c(Cl)c4)c3c2)cn1	43.3%	55.5%	36.3%	54.4%	32.9%	54.9%	16.2%	55.4%	101%	87.5%
O=C1OC(=O)C2C3CC(c4ccccc43)C12 (stereo not given)	145%	111%	101%	117%	116%	123%	101%	103%	91.8%	112%
COc1ccc(/C=C/C(=O)c2ccc(Oc3ncnc4ccccc34)cc2)cc1OC	61.9%	9.19% (active)	77.5%	81.6%	88.1%	74.8%	85.7%	73.5%	93.8%	64.3%
O=c1c2ccccc2sc2c(NCCCNCCO)nc3ccccc3c12	16.5%	-39.5% (active)	-55.3% (active)	-10.6% (active)	14.2%	37.5%	-3.85% (active)	54.7%	64%	-61.8% (active)
O=C(COc1ccc(Cl)cc1Cl)N1N=C(c2ccc(Cl)cc2Cl)CC1(O)c1cc(F)c(Cl)cc1Cl (stereo not given)	123%	64.4%	129%	136%	134%	103%	117%	112%	99%	94.1%
COc1ccc(C2=NN(C(=O)COc3ccc(Cl)cc3)C(O)(c3cc(F)c(Cl)cc3Cl)C2)cc1 (stereo not given)	105%	82.4%	85.8%	105%	94.1%	102%	80.6%	89.3%	98.6%	85.2%
CN(C)CCNc1nc2ccccc2c2c(=O)c3ccccc3sc12	8.96% (active)	-35.1% (active)	12.2%	-11.6% (active)	6.42% (active)	26.3%	0.247% (active)	36.7%	28.8%	-54.7% (active)
COc1ccc(-c2nn(-c3ccc(NC(=O)c4cc(C(F)(F)F)cc(C(F)(F)F)c4)cc3)cc2-c2ccncc2)cc1Cl	76.7%	29%	95.1%	49.3%	-6.8% (active)	68.7%	33.1%	67.7%	78.8%	40.1%
CC(C)Cn1cnc2c3ccccc3nc(NCn3nc(-c4cc(Cl)cc(Cl)c4Cl)oc3=S)c21	115%	59.6%	116%	82.9%	95%	110%	100%	94.7%	99.4%	79.9%
Nc1ncnc2c1c(C(F)(F)F)cn2[C@@H]1O[C@H](CO)[C@@H](O)[C@H]1O	17.9%	5.69% (active)	-16.9% (active)	15.7%	-45.2% (active)	7.4% (active)	7.79% (active)	-31.7% (active)	-5.51% (active)	2.76% (active)
COC1OCC(OS(=O)(=O)c2ccc(C)cc2)C(OC(=O)c2ccccc2)C1OC(=O)c1ccccc1 (stereo not given)	66.6%	37.8%	37.3%	57.2%	49.6%	62.4%	30%	39.2%	71%	34.3%
COC1=C(OC)C(=O)C=CC1=O	114%	7.24% (active)	114%	101%	114%	109%	113%	110%	110%	116%
CC1(C)CC(=O)C2=C(C1)OC1=C(C(=O)CC(C)(C)C1)C2c1ccc(OCc2cn(-c3ccc(F)cc3F)nn2)cc1	92.2%	73.8%	89.6%	91.8%	107%	84.9%	95.5%	99.8%	83.3%	87.3%
NS(=O)(=O)c1ccc(Nc2nc(O)c(/C=C3\C=Nc4ccccc43)s2)cc1	110%	101%	92.7%	87.9%	111%	106%	102%	98.1%	88.7%	103%
CN1CCN(CC(O)COc2c(Br)c(Br)c(Br)c3c2OC(C)(C)C3)CC1 (stereo not given)	89.9%	-16.5% (active)	-36.9% (active)	49.7%	29.4%	63.8%	38.7%	58.3%	99.9%	-53.5% (active)
CCCCCCCCCCCCCCCCCCNCc1ccc(Cl)cc1	-91.3% (active)	-65.7% (active)	-57.6% (active)	-72.9% (active)	-74.4% (active)	-63.5% (active)	-46.8% (active)	-88.1% (active)	38.9%	-72.2% (active)
